# Results as given in the supplement of paper PMC12645437, “Orthogonal IMiD-Degron Pairs Induce Selective Protein Degradation in Cells” (ACS Chemical Biology, 2025).
# Over roughly 8,300 sequences, “log2 fold change of degron read counts, EGFP-low vs EGFP+ sorted cells (limma voom), compound-induced degradation” has its median near -1.1; the highest 2% begin near 3.2. The sample holds the highest values, similar sequences and a random draw of the others, so the mix is not that of the screen.
# Target: T1, CRBN, Q96SW2
# T1 chain: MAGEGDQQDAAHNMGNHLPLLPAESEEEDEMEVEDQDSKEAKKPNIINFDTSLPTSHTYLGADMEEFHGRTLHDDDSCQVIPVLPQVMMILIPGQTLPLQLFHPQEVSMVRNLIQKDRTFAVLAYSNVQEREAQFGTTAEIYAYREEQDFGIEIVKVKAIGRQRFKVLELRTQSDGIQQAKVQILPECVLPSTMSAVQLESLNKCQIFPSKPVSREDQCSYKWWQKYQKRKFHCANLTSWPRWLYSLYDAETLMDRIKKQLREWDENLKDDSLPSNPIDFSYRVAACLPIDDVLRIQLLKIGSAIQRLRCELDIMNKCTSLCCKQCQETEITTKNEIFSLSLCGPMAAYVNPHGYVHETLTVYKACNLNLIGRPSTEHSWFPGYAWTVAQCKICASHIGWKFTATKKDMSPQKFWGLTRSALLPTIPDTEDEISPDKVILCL
# Assay: log2 fold change of degron read counts, EGFP-low vs EGFP+ sorted cells (limma voom), compound-induced degradation; higher = more compound-induced degradation of the degron-EGFP fusion; degrons are variants of IKZF1/3 zinc finger 2; compound dose not given here
# Conditions: Jurkat, 18 h
# [1] = compound: compound 19 (5-tert-butyl-thalidomide)
# [2] = compound: compound 22 (5-morpholino-thalidomide)
# [3] = compound: compound 33 (diphenyl IMiD analogue)
# 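Note: pooled lentiviral library of zinc finger degron-EGFP fusions in mCherry-positive Jurkat cells, FACS-sorted after compound exposure, with degron abundance counted by next-generation sequencing.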
Sequence,log2 fold change of degron read counts [1],log2 fold change of degron read counts [2],log2 fold change of degron read counts [3],log2 fold change of degron read counts (compound: thalidomide)
"FRCEICGRNFTQKGNLLRHIKL [46F_47R_49E_50I_52G_53R_54N_55F_67L_, Q9UKT9]",-2.69,-2.64,-1.31,-0.795
"FACNQCGAFFTQKGNLLRHIKL [46F_47A_49N_50Q_52G_53A_54F_55F_67L_, Q9UKT9]",-1.64,-2.14,-1.53,-2.28
"FRCEICGRGFTQKGNLLRHIKL [46F_47R_49E_50I_52G_53R_54G_55F_67L_, Q9UKT9]",-2,-1.92,-0.0801,-0.562
"FECEVCGASFTQKGNLLRHIKL [46F_47E_49E_50V_52G_53A_54S_55F_67L_, Q9UKT9]",2.09,-1.03,1.48,2.32
"FGCEVCGASFTQKGNLLRHIKL [46F_47G_49E_50V_52G_53A_54S_55F_67L_, Q9UKT9]",3.37,2.27,1.58,0.816
"FCCEVCGASFTQKGNLLRHIKL [46F_47C_49E_50V_52G_53A_54S_55F_67L_, Q9UKT9]",3.45,2.85,2.25,2.34
"FWCNVCGASFTQKGNLLRHIKL [46F_47W_49N_50V_52G_53A_54S_55F_67L_, Q9UKT9]",1.46,3.01,1.08,-0.303
"FWCEVCGASFTQKGNLLRHIKL [46F_47W_49E_50V_52G_53A_54S_55F_67L_, Q9UKT9]",3.77,3.54,2.67,1.37
"FSCEVCGASFTQKGNLLRHIKL [46F_47S_49E_50V_52G_53A_54S_55F_67L_, Q9UKT9]",3.58,2.8,2.27,1.63
"FDCEVCGASFTQKGNLLRHIKL [46F_47D_49E_50V_52G_53A_54S_55F_67L_, Q9UKT9]",2.81,0.541,0.131,0.979
"FTCEVCGASFTQKGNLLRHIKL [46F_47T_49E_50V_52G_53A_54S_55F_67L_, Q9UKT9]",2.27,2.96,2.53,3.12
"FKCEVCGASFTQKGNLLRHIKL [46F_47K_49E_50V_52G_53A_54S_55F_67L_, Q9UKT9]",1.43,-1.05,-2,0.154
"FQCEQCGAAFTQKGNLLRHIKL [46F_47Q_49E_50Q_52G_53A_54A_55F_67L_, Q9UKT9]",-0.398,0.724,0.313,3.01
"LTCNQCGFPCTQKGNLLRHIKL [46L_47T_49N_50Q_52G_53F_54P_55C_67L_, Q9UKT9]",-2.43,-2.96,-2.54,-1.71
"FTCEVCGAFFTQKGNLLRHIKL [46F_47T_49E_50V_52G_53A_54F_55F_67L_, Q9UKT9]",-0.934,-0.537,0.743,0.936
"FSCDQCGAMFTQKGNLLRHIKL [46F_47S_49D_50Q_52G_53A_54M_55F_67L_, Q9UKT9]",-1.8,-2.9,-1.87,-2.82
"FSCPQCGAAFTQKGNLLRHIKL [46F_47S_49P_50Q_52G_53A_54A_55F_67L_, Q9UKT9]",0.138,-0.952,1.89,-0.879
"FWCPICGHMFTQKGNLLRHIKL [46F_47W_49P_50I_52G_53H_54M_55F_67L_, Q9UKT9]",-0.107,-0.117,0.131,-0.274
"LHCPICGFMCTQKGNLLRHIKL [46L_47H_49P_50I_52G_53F_54M_55C_67L_, Q9UKT9]",2.17,2.35,2.28,1.44
"FVCEQCGATFTQKGNLLRHIKL [46F_47V_49E_50Q_52G_53A_54T_55F_67L_, Q9UKT9]",-2.6,-1.48,0.0752,-0.452
"FLCNQCGADFTQKGNLLRHIKL [46F_47L_49N_50Q_52G_53A_54D_55F_67L_, Q9UKT9]",-2.76,-3.21,-2.79,-2.29
"FYCEICGHEFTQKGNLLRHIKL [46F_47Y_49E_50I_52G_53H_54E_55F_67L_, Q9UKT9]",-2.18,-2.9,-1.81,-2.55
"FYCPQCGAFFTQKGNLLRHIKL [46F_47Y_49P_50Q_52G_53A_54F_55F_67L_, Q9UKT9]",0.239,0.269,0.837,-1.07
"FLCEVCGASFTQKGNLLRHIKL [46F_47L_49E_50V_52G_53A_54S_55F_67L_, Q9UKT9]",1.64,-0.285,1.43,1.45
"FFCEVCGASFTQKGNLLRHIKL [46F_47F_49E_50V_52G_53A_54S_55F_67L_, Q9UKT9]",3.45,3.66,2.48,1.61
"FNCEVCGASFTQKGNLLRHIKL [46F_47N_49E_50V_52G_53A_54S_55F_67L_, Q9UKT9]",3.22,1.38,0.489,0.435
"FICNICGAGFTQKGNLLRHIKL [46F_47I_49N_50I_52G_53A_54G_55F_67L_, Q9UKT9]",-0.991,1.17,1.13,1.71
"FTCEICGRFFTQKGNLLRHIKL [46F_47T_49E_50I_52G_53R_54F_55F_67L_, Q9UKT9]",-1.56,-2.16,-1.26,-1.11
